Reference: ChEMBL document CHEMBL1157539, “Thousands of chemical starting points for antimalarial lead identification” (Nature, 2010)
Several values for one entry are separate records, joined by “and”; a condition that tells them apart may be missing. Equal entries are not always repeated.

system: HepG2; assay: GSK_TCMDC: Percent inhibition of human HepG2 cell line. Test compounds present at 10uM.; format: functional

| SMILES | Inhibition |
| --- | --- |
| c1ccc(C(OCCC2CCN(Cc3cccnc3)CC2)c2ccccc2)cc1 | 12% |
| Br.COC(=O)C(C)(C)c1ccc(CC(C)NCC(O)c2cccc(C(F)(F)F)c2)cc1 (centres undefined) | 6% |
| COc1ccc(-c2ccccc2)cc1NC(=S)NC1CCC(CN2CCC(c3c[nH]c4ccccc34)CC2)CC1 (centres undefined) | 27% and 51% |
| Cl.NCC(=O)c1cc2c(cc1N)OCCO2 | 64% |
